The values that follow come from PubChem BioAssay AID488896 (Broad Institute, 2010).

Out of some 320,000 compounds screened, about 3,100 (0.97%) were called active. What follows is part of a selection rich in actives, with near analogues and random picks from the rest. Unmarked numbers belong to inactive results.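 How the source made its calls: active means mean replicate inhibition of at least 70% and a set share of replicates each scoring 70 or more; inconclusive means meets just one of the two criteria; inactive means fails both criteria.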

By inhibition is commonly meant the relative decrease from the control value, in per cent.

Sequence of Scavenger receptor class B member 1 (Mus musculus) (Q61009 whole entry, looked up): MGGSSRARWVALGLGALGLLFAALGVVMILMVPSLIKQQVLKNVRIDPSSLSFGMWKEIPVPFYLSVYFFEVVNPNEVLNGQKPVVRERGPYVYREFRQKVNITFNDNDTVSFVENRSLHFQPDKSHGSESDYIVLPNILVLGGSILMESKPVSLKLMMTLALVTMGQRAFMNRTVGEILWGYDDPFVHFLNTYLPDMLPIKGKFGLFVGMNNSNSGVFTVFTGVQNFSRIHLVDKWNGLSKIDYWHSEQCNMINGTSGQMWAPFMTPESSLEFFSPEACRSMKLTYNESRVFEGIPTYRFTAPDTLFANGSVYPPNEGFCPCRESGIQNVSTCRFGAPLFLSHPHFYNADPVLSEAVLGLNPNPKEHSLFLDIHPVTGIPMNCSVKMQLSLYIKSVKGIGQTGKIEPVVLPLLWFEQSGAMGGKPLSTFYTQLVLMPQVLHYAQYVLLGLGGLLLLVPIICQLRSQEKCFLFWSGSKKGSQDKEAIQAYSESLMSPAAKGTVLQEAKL

This assay addresses Scavenger receptor class B member 1 (Mus musculus) (UniProt Q61009). The experiment in a line: mouse SR-BI DiI-HDL uptake blockers – ldlA[mSR-BI] cells, fluorescence, single point, primary screen (AID 488896).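 Further: 0% = median of neutral control wells and 100% = median of positive control wells.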 The note with it: ldlA[mSR-BI] CHO cells, 3 h, at 12.5 µM, active compounds read high.
Regarding `COc1ccc(NC(=O)CCC(=O)Nc2cc(OC)c(NC(=O)c3ccco3)cc2OC)c(OC)c1`, the inhibition is 58.1%.

As for `COc1ccc(C(CNC(=O)c2ccc(S(=O)(=O)Nc3ccccc3C)cc2)N2CCOCC2)cc1` (stereo not given), the inhibition is -2.84%.

`O=C(OCCOc1ccccc1F)c1cc(S(=O)(=O)N2CCOCC2)ccc1F`: the inhibition was 12.6%.

As for `N#CC1(Nc2ccc(-c3ccc(Cl)cc3)cc2)CCCC1`, the inhibition is 5.44%.

On to `O=C(NCC1CCCO1)c1cc2c([nH]c3ccccc32)c(-c2ccc(F)cc2)n1` (stereo not given), for which the inhibition is 64.1%.

`Cc1c(NS(=O)(=O)c2cccc(C(=O)Nc3ccc(SC(F)F)cc3)c2)c(=O)n(-c2ccccc2)n1C`: the inhibition is 10.9%.

Take `O=C(CSc1nnc(-c2c[nH]c3ccccc23)n1-c1ccc(F)cc1)NCc1ccco1`: the inhibition is 20.6%.

On to `CC1(C)Cc2cccc(OCC(N)=O)c2O1`, for which the inhibition is 10.8%.

For `COc1cc(NC(=O)c2ccc3c(c2)OCO3)ccc1NC(=O)c1cccs1`, the inhibition is 58.8%.

Turning to `COc1ccc(OCC(=O)Nc2ccc(N3CCC(C)CC3)cc2)cc1`, the inhibition is 65.5%.

In the case of `COc1ccc(N2CCC(CNC(=S)Nc3c(C)cccc3C)C2)cc1` (stereo not given), the inhibition was 80.7% (active).

As to `CCOc1ccc(C(C)=O)cc1COC(=O)CN1C(=O)NC2(CCCC2)C1=O`, the inhibition was 28.5%.

For the compound `O=c1oc2ccccc2c(=O)c2ccccc12`, the inhibition was -23.4%.

With `CCc1ccc2c(c1)C1(NN=C(c3ccccc3)S1)C(=O)N2` (stereo not given), the inhibition was 115% (active).

Turning to `CCC(C)C(=O)Nc1ccccc1N1CCN(c2ccc(F)cc2)CC1` (stereo not given), the inhibition is 36.3%.

Take `COc1cc(OC)c(C(=O)Nc2ccccc2-c2ccccc2)cc1OC`: the inhibition was 20.8%.

In the case of `CCOC(=O)c1ccc(NC(=S)N2CCCC2)cc1`, the inhibition is -10.4%.

In the case of `O=C(Nc1ccn(CCCNCc2ccc3[nH]ccc3c2)c(=O)n1)OCc1ccccc1`, the inhibition is 14.3%.

On to `Oc1cccc(CCc2ccccn2)c1`, for which the inhibition was -0.288%.

Regarding `Cc1ccc(C2=Nc3c(ccc4ccccc34)C(c3ccncc3)=NN2)cc1`, the inhibition is 2.19%.

In the case of `COc1ccc(CC(=O)Nc2nc(-c3ccc(F)c(F)c3)cs2)cc1OC`, the inhibition was 29.1%.

In the case of `NC(=O)C1CCN(C(=O)c2cc(S(=O)(=O)N3CCN(c4ccccc4)CC3)ccc2Cl)CC1`, the inhibition was -3.45%.

On to `COc1ccc(NC(=O)c2cc3nc(-c4ccccc4)cc(C)n3n2)cc1OC`, for which the inhibition was -10.7%.

On to `Cc1ccc(OCC(=O)NC(C)c2ccccc2)cc1C` (stereo not given), for which the inhibition is 0.888%.

In the case of `COc1cccc(C(=O)Nc2ccc(N3CCCC3)cc2)c1`, the inhibition was 80.4% (active).

In the case of `O=C(c1ccc2c(c1)C(=O)N(Cc1ccncc1)C2=O)N1CCN(S(=O)(=O)c2ccc(OC(F)(F)F)cc2)CC1`, the inhibition was -23.1%.

Consider `COc1ccc2nc(NC(=O)c3ccc(Br)s3)sc2c1`, for which the inhibition was 55.7%.

For `Cc1cccc(NC(=O)c2ccc([N+](=O)[O-])o2)c1`, the inhibition is 0.0135%.

Regarding `COc1cccc(C(=O)Nc2nc3ccc(S(C)(=O)=O)cc3s2)c1`, the inhibition was 70.8% (active).

Turning to `O=C(Cc1cc(=O)[nH][nH]1)N/N=C/c1ccccc1[N+](=O)[O-]`, the inhibition was -19.1%.

In the case of `Cc1ccc(Cn2c(C)c3cnn(CC(=O)NCCN4CCOCC4)c(=O)c3c2C)cc1`, the inhibition was 22.1%.

On to `CC1CN(Cc2ccco2)C(=S)N(c2ccccc2)C1=O` (stereo not given), for which the inhibition is -33.1%.

Consider `CN(C)c1ccc(CSc2ccccc2)cc1`, for which the inhibition is -8.91%.

With `COC(=O)C1=CN(c2ccc(F)c(F)c2)C=C(C(=O)OC)C1c1ccc([N+](=O)[O-])cc1`, the inhibition was 71.8% (active).

As for `O=C(Cc1ccc(NC(=O)C2CCCN(C(=O)C3CCCCC3)C2)cc1)Nc1cccc(C(=O)N2CCCCC2)c1` (stereo not given), the inhibition was 43.2%.

With `COc1ccc(-c2c(C)cc3oc(=O)cc(-c4ccccc4)c3c2C)cc1OC`, the inhibition was 66.6%.

For the compound `COc1ccc(C(=O)Cn2nnc(-c3ccc(N4CCOCC4)cc3)n2)cc1OC`, the inhibition was 33%.

For the compound `CCN1CCC(O)(/C=C/c2ccc(C)cc2)C(C(=O)/C=C/c2ccc(C)cc2)C1` (stereo not given), the inhibition was 24.5%.

For `O=C1C(Cl)=C(Oc2ccccc2)C(=O)c2ccccc21`, the inhibition was 13.1%.

For `O=C1CC(c2ccccc2)C(=O)N2C(=O)CC(c3ccccc3)C(=O)N12` (stereo not given), the inhibition was -16.5%.

Take `CN(C(=O)c1ccccn1)c1nnc(-c2ccccn2)s1`: the inhibition is -7.4%.

For the compound `C=CCn1c(=O)n(C)c2c(=O)n(C)c(=O)n(C)c21`, the inhibition is 1.14%.

As for `CS(=O)(=O)c1ccc2nc(NC(=O)c3ccc(Cl)nc3)sc2c1`, the inhibition is 32.9%.

Take `CC(C)c1cc(N=O)cc(C(C)C)c1O`: the inhibition was -19.1%.

For the compound `CC(C)C[C@H]1CN([C@@H](CC(C)C)CN2CCC[C@@H]2CN2C(=O)C(=O)NC[C@@H]2Cc2ccccc2)C(=O)C(=O)N1CCc1ccccc1`, the inhibition is 20.9%.

Turning to `CC(C)(C)S(=O)(=O)N1Cc2cc(CO)cc(CCO)c2[C@H]1CCO`, the inhibition is 2.47%.

Regarding `Cc1ccc(OCCNC(=O)c2cccc(S(=O)(=O)N3CCN(Cc4ccccc4)CC3)c2)cc1`, the inhibition was 20.6%.

Regarding `Oc1c(CN2CCOCC2)ccc(CN2CCOCC2)c1O`, the inhibition was 0.438%.

In the case of `COc1cc(/C=N/NC(=O)c2ccoc2C)ccc1OCCN1CCCCC1`, the inhibition is 3.01%.

As for `C#CCOCCOCCOCCNc1nc(N2CCN(C(=O)Cn3cc(CCO)nn3)CC2)nc(N2CCN(C(=O)[C@H](CCCCN)n3cc(CCCC)nn3)CC2)n1`, the inhibition is -18.7%.

Turning to `COc1cccc(C(=O)N/N=C(\C)c2cccc(NC(=O)c3ccc(F)cc3)c2)c1OC`, the inhibition was 61%.

With `O=C(NN=Cc1ccccc1)c1ccccc1`, the inhibition was -4.39%.

In the case of `Cc1ccc(C)c(S(=O)(=O)N(C)c2ccc(OC(=O)C3CCN(C(=O)c4ccc(F)cc4)CC3)cc2)c1`, the inhibition was 12.3%.

On to `Cc1c(Cl)c([N+](=O)[O-])nn1Cc1ccc(C(=O)N/N=C\c2cc(Cl)ccc2O)o1`, for which the inhibition is 129% (active).

Turning to `COc1ccc(C(=O)Nc2cccc(/C=C(/CCC(=O)O)c3nc4ccccc4s3)c2)cc1`, the inhibition is 36.4%.

Turning to `CCOc1ccc2c(c1)C(c1ccc(C)cc1)=NNC(c1ccc(C)cc1)=N2`, the inhibition is 85.5% (active).

For `Cn1cc(C2OC(=O)c3ccccc32)c2ccccc21` (stereo not given), the inhibition is 3.47%.

On to `O=[N+]([O-])c1cc(S(=O)(=O)Nc2cccc(Cl)c2)ccc1N=Nc1c(O)[nH]c2ccccc12`, for which the inhibition is 101% (active).

For `O=C(OCCOc1ccccc1Cl)c1cc(S(=O)(=O)N2CCCCC2)ccc1N1CCOCC1`, the inhibition is -9.43%.

In the case of `Nc1ncnc2c1cnn2C1CC(O)C(CO)O1` (stereo not given), the inhibition was -3.29%.

Take `CCOc1ccc(-n2c(O)c(/C=N/c3ccnn3Cc3ccncc3)c3ccccc3c2=O)cc1`: the inhibition is -0.942%.

`O=C(Oc1ccccc1Cl)c1ccc(N2CCOCC2)c([N+](=O)[O-])c1`: the inhibition was 1.4%.

Turning to `CC(C)Cc1nnc(N)s1`, the inhibition was -10.1%.

On to `COc1ccccc1N1CCN(C(=O)c2cc3c(-c4ccc(Cl)cc4)nn(C)c3s2)CC1`, for which the inhibition is 58.4%.

On to `COc1cc(CNC2CCCC2)c(Br)cc1OCc1ccccc1`, for which the inhibition is 79.2% (active).

As for `CC(=O)Nc1ccc(-c2csc(NC=C3C(=O)OC(C)(C)OC3=O)n2)cc1`, the inhibition was 4.07%.

On to `COc1ccccc1NC(=O)N(O)C1(C#N)CCCCC1`, for which the inhibition was 2.4%.

For `CN(C(=O)c1cccc(NC(=O)Cc2ccc(NC(=O)C3CCCN(C(=O)C4CCCC4)C3)cc2)c1)C1CCC1` (stereo not given), the inhibition is 86.9% (active).

With `COc1cc(/C=C/CNC[C@H]2O[C@@H](n3cnc(C(N)=O)n3)[C@H](O)[C@@H]2O)ccc1O`, the inhibition is -8.12%.

For `COc1cc(/C=N/NC(=O)Nc2ccccc2)ccc1OCCOc1ccccc1C`, the inhibition is 71.4% (active).

For `Nc1cc2c(cc1Br)-c1ccc(F)cc1C2=O`, the inhibition was 22.3%.

On to `CC[C@@H]1Cc2cc(O)ccc2C2=C1c1ccc(O)cc1C[C@H]2CC`, for which the inhibition was 76.1% (active).

Regarding `Cc1cc(C)cc(NC(=O)NC2CCN(CC(=O)Nc3cccc(Cl)c3C)CC2)c1`, the inhibition was 74.4% (active).

Consider `COc1ccc(CNC(=O)COC(=O)C2=Cc3ccccc3OC2)cc1`, for which the inhibition was -3.54%.

Consider `O=C(O)C1C2C=CC(O2)C1C(=O)Nc1ccccn1` (stereo not given), for which the inhibition is -12.6%.

Take `COC(=O)c1ccc(NCc2cc(O)ccc2O)cc1`: the inhibition is -3.37%.

Turning to `CCCCCCC(=O)Nc1nc(C)c(-c2csc(Nc3cc(Cl)ccc3OC)n2)s1`, the inhibition was 97.4% (active).

As for `Cc1ccc(/C=N/NC(=O)C2=NNC(c3ccccc3)(c3ccccc3)C2)c(O)c1`, the inhibition was 106% (active).

On to `COc1ccc(C(=O)Nc2ccc3nc(N4CCCCC4)cc(C)c3c2)cc1OC`, for which the inhibition is 44.3%.

As to `CCC(=O)Nc1ccccc1N1CCN(S(C)(=O)=O)CC1`, the inhibition was -20.6%.

`O=C(CC1SC(N2CCOCC2)=NC1=O)Nc1ccccc1F` (stereo not given): the inhibition was -4.16%.

As to `COc1ccc2cc(C(=O)NCC3CCCO3)[nH]c2c1` (stereo not given), the inhibition was -25.3%.

Take `Cc1c(NC(=O)c2cc(-c3ccc(Cl)s3)nc3ccccc23)c(=O)n(-c2ccccc2)n1C`: the inhibition was 95.8% (active).

On to `CN(C(=O)COc1ccccc1)c1nnc(-c2ccncc2)s1`, for which the inhibition was 70.2% (active).

For `CCOc1ccc(-c2nnn(CC(=O)N3CCN(c4ccc(OC)cc4)CC3)n2)cc1OCC`, the inhibition was 82% (active).

Regarding `CCN(CC)c1ccc(C(=O)N/N=C/c2ccc(N3CCOCC3)cc2)cc1`, the inhibition was 25%.

Consider `CC1CCCC(NC(=O)c2cc(S(=O)(=O)N3CCCCC3)ccc2Cl)C1C` (stereo not given), for which the inhibition was 11.2%.

Consider `Oc1ccc(-c2nc3ccccc3nc2-c2ccc(O)cc2O)c(O)c1`, for which the inhibition is 26%.

Regarding `NC(=O)C1(N2CCCCC2)CCN(C(=S)Nc2ccc(Cl)cc2)CC1`, the inhibition was -24.6%.

Turning to `CC(C)(C)C(=O)OCc1nc(-c2ccc(O)c(O)c2)cs1`, the inhibition is -7.58%.
